High-throughput results (PubChem)
In the library only some 21% were active in any assay of this set; here they are far more common.
CHX counter: counter-screen for Shiga toxin inhibitors: cycloheximide protein synthesis inhibition. AID 2314. cell reporter, cycloheximide protein synthesis inhibition counterscreen. actives 12% (n = 300,000). max response, %; in the data active = max response mostly above about 13%, no sharp cut-off; inactive = mostly below about 14%; also: read at 38.3 µM for the half of the compounds with a filed dose; 0% is about no effect
Pf growth 48h: P. falciparum growth inhibition at 48 hours (one generation); P. falciparum luciferase growth in erythrocytes, 48 h; Potency, µM (top dose mostly 28.7 µM), inactives show at the top dose activity change, negative = inhibition, actives largely listed as inhibitors; actives 5.9% (n = 310,000); AID 504832; also: potency is read from the fitted curve at half-maximal effect; % is scaled to controls: 0 for no effect and ±100 for the full control effect
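In quantitative HTS format, infected erythrocytes bearing luciferase-reporter parasites were treated for a single generation at 37 C. Luminescence after adding detection reagent served as the growth measure.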
Pf growth 96h: inhibits malaria parasite growth, 96 h. P. falciparum luciferase reporter growth, 96 h. Potency, µM (titrated, usually from 28.7 µM), without a hit: at the highest dose activity change, negative = inhibition, most hits filed as inhibitors. actives 6.9% (n = 320,000). AID 504834; also: potency is read from the fitted curve at half-maximal effect; % is scaled to controls: 0 for no effect and ±100 for the full control effect
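Plates of compound plus infected erythrocytes (2% hematocrit, 0.05% parasitemia final) incubate 96 hours, 37 C, 5% CO2. Detection reagent added; reduced luminescence from the parasites' luciferase reporter flags inhibition.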
AMA1 RON2 block: disrupts binding of P. falciparum AMA1 to RON2. AlphaScreen AMA1-biotinylated RON2 peptide binding. Potency, µM (top dose mostly 58.2 µM), inactives show at the highest dose activity change, negative = inhibition, usual class: inhibitors. actives 0.2% (n = 360,000). AID 720542;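 also: potency is read from the fitted curve at half-maximal effect; 0% = vehicle wells and -100% = peptide control; nearly all actives have a fitted effect of over 45% in size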
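AMA1 (3D7) with his tag at 25 nM final met compounds first, then biotinylated RON2 peptide at 25 nM; detection used donor plus acceptor beads, 10 µg/mL apiece, read by AlphaScreen after 30 min at room temperature.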
Shiga inhibitor: Shiga toxin inhibition. Vero cells, Shiga toxin protein synthesis inhibition reporter. actives 9.2% (n = 290,000). inhibition, % at 38.7 µM; in the data active = inhibition mostly above about 28%, no sharp cut-off; inactive = mostly below about 43%; also: 0% is about no effect
HCV inh: inhibitors of hepatitis C virus infection; Huh7.5.1 HCVcc-Cre infection, luciferase reporter, 44 h; Potency, µM (top dose mostly 41.8 µM), for the others: at the top dose activity change, negative = inhibition, most hits filed as inhibitors; actives 3.4% (n = 340,000); AID 651820; also: potency is read from the fitted curve at half-maximal effect; % is scaled to controls: 0 for no effect and ±100 for the full control effect
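Cells seeded at 1,000/well and cultured 4 h, then compounds added followed by HCVcc-Cre virus (~0.5 moi). After 44 h further culture, luciferase substrate was added, plates held 15 min at room temperature, and luminescence read for 15 sec.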
The depositor's hits bear a star; ? = inconclusive; nt = no result shown; [ ] = dose if it differs, or a comment. Unless noted, calls follow the shape of the dose curve; as a rule, active = well fitted curve in the direction sought with a large enough effect; inconclusive = small, poorly fitted or top-dose-only effect, or another doubt; inactive = no such curve, though single readings can be large; an effect the other way counts as inactive or inconclusive.

SMILES	CHX counter	Pf growth 48h	Pf growth 96h	AMA1 RON2 block	Shiga inhibitor	HCV inh
COC(=O)c1ccc(NC(=O)c2ccc3c(c2)NC(=O)C2CCCN32)cc1 (centres undefined)	nt	8.3µM*	7.4µM*	nt	nt	-3%
CC(=O)Nc1ccc(-c2nnc(SCC(=O)c3ccc4c(c3)Cc3ccccc3-4)n2C)cc1	9	?	?	7%	21	-10%
c1csc(-c2nnc(Cc3cccc4ccccc34)o2)c1	17*	?	-23%	3%	29	-18%
O=C(Nc1ccc(C(=O)NCCCN2CCN(c3ccccc3)CC2)cc1)C1=CSCCO1	6	?	34%	38%	2	-28%
COc1ccc(NC(=O)Nc2cccc(C)n2)cc1	49*	140%	5%	-2%	117*	-3%
COc1ccccc1NC(=O)Nc1ccc2c(c1)nnn2C	57*	nt	9.3µM*	-1%	50*	-1%
O=C(CSc1nc2ccccc2o1)N/N=C/c1ccc(O)c(O)c1	22*	55%	88%	76%	31*	?
CCn1c(O)c(N=NC(=O)c2cccnc2)c2cc(Br)ccc21	-2	10µM*	?	3%	-11	?
COc1ccc(C(NC(C)=O)c2cc(Cl)c3cccnc3c2O)cc1OC (centres undefined)	-1	9.3µM*	7%	-1%	-1	2µM*
CCOC(=O)c1ccc(NC(=O)c2cc(F)c(F)cc2Cl)cc1	18*	11%	-13%	6%	48	?
COc1ccc(C(=O)Nc2cccc(C(C)=O)c2)cc1OC	30*	68%	33%	9%	45	6%
COc1ccc(/C=C2\SC(=O)N(CCNC(=O)C3CC4C=CC3C4)C2=O)cc1 (centres undefined)	58*	126%	184%	-26%	101*	-15%
O=C1Nc2ccccc2N2CCCC12 (centres undefined)	-2	?	?	nt	-20	nt
C=Cc1ccc(C(=O)N2CCCC(Nc3ccc4c(c3)OCCO4)C2)cc1 (centres undefined)	12*	?	-6%	-20%	15	-5%
O=C(C1CCCN(Cc2ccccc2)C1)N1CCCCC1 (centres undefined)	-2	nt	?	-6%	16	1%
Cc1cccc(-c2cnc(C(O)c3ccc(-c4ccccc4)cc3)[nH]2)c1 (centres undefined)	nt	nt	nt	16%	nt	nt
O=C(Nc1ccc(N2CCCCC2)cc1)c1ccc(F)cc1	52*	-7%	-19%	-12%	77*	?
Nc1ccc2oc(-c3ccccc3Cl)nc2c1	21*	83%	32%	-15%	36*	-22%
CCOC(=O)c1cnn(-c2ccccn2)c1N	63*	202%	?	8%	99*	-10%
CN(C)CCN(C)Cc1ccccc1Sc1cccc2ccccc12	-10	?	13µM*	-29%	-26	11µM*
CC(=O)c1nnn(-c2c(F)cccc2F)c1C	12*	78%	41%	0%	19	1%
N=c1ccn(CC(=O)c2ccc(-c3ccccc3)cc2)cc1	-1	0.83µM*	?	-21%	-5	0.89µM*
C/C(=N\NC(=O)CN1CCN(S(=O)(=O)c2ccc(C)cc2)CC1)c1ccncc1	-1	18%	?	16%	-6	5%
Cc1ccc(Cn2nnc3c(=O)[nH]c(C4CCN(C(=O)c5cccs5)CC4)nc32)cc1	-1	13µM*	0%[5.75 µM]	6%	7	-4%
Cc1ccc(S(=O)(=O)N2CCCCC2)cc1	12	nt	18%	-5%	-1	6%
O=C(CN1C(=O)CCC1=O)c1ccc(-c2ccccc2)cc1	63*	79%	10%	-9%	83*	28%
O=C(Nc1cccc(-c2nc3ccccc3s2)c1)c1cc(-n2cnnc2)ccc1Cl	30*	17%	0%	0%	58	13µM*
COc1ccc(C(=O)C2CCCN(C(=O)CCC3=NNC(=O)CC3)C2)c(C)c1 (centres undefined)	-4	0%	10µM*	-3%	17	-14%
CCN(c1ccccc1)S(=O)(=O)c1cc(C(=O)Nc2ccc(F)c(F)c2)ccc1F	-2	?	-14%	1%	-6	4.5µM*
